PubChem BioAssay
Unmarked numbers belong to inactive results. The rule behind the calls is not given here.

Molecular target: Pantothenate synthetase (Mycobacterium tuberculosis (strain ATCC 25618 / H37Rv)) (UniProt P9WIL5)
Assay: Recombinant Mtb pantothenate synthetase (PanC) inhibitors, coupled enzyme, confirmatory (AID 375);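 note: 0% = full reaction with vehicle and 100% = no enzyme background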
Settings: coupled enzyme assay; at 10 µM, hits give high values

Chain of Pantothenate synthetase (Mycobacterium tuberculosis (strain ATCC 25618 / H37Rv)) (P9WIL5 whole entry, looked up): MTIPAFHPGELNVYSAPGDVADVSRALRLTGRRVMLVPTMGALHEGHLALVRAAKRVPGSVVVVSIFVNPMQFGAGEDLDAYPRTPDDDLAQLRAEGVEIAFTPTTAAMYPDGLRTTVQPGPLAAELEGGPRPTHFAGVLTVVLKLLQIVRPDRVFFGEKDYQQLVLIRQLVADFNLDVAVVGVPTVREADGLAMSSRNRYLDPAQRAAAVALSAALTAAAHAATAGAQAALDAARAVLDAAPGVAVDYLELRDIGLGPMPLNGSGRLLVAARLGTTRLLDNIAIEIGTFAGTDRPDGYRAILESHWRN

Compound | inhibition [%]
COCCN1C(=O)C(=O)/C(=C(/O)c2cccc(OC)c2)C1c1ccncc1 (stereo unspecified) | 1
CCN1CCN(C(CNC(=O)c2ccc3c(c2)OCO3)c2cccnc2)CC1 (stereo unspecified) | 0
CSc1nc2ccc(S(=O)(=O)N3CCOCC3)cc2s1 | 4
CCN1CCN(C(=O)c2oc(=O)c3ccccc3c2-c2ccc(C)cc2)CC1 | 0
COc1c(C(=O)Nc2c(C)n(C)n(-c3ccccc3)c2=O)ccc2ccccc12 | 0
CCOC(=O)N1CCN(CC(O)COc2ccccc2C(C)CC)CC1 (stereo unspecified) | 7
